Screens (PubChem)
FBPA coupling cs = qHTS Assay for Inhibitors of Fructose-1,6-bisphosphate Aldolase from Giardia Lamblia: Coupling assay counterscreen. coupling enzyme system counterscreen, AmpLite Red fluorescence. activity change, negative = inhibition, % at 58.2 µM, hits read low. hit rate 0.67% among 290,000; in the data active means activity change below about -30%
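First, compound is pin-transferred into glyceraldehyde-3-phosphate coupling-enzyme reagent at 57.5 uM final and held 10 min at RT. Next, substrate, coupling system and AmpLite Red are added. After 20 min RT, fluorescence (525/598 nm) is read.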
GALK inhibitor = qHTS Assay for Inhibitors of Human Galactokinase (GALK); P51570; Purified GALK, Kinase-Glo residual ATP luminescence; Potency, µM (series often up to 57.5 µM), actives largely listed as inhibitors; hit rate 0.007% among 270,000; AID 1868, 2009
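GALK at 5 nM final was combined with compound, 35 uM ATP and 100 uM galactose in HEPES pH8.0 with MgCl2 and DTT. The reaction ran one hour at room temperature before luminescent ATP detection.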
RORg inh = qHTS for inhibitors of ROR gamma transcriptional activity; Nuclear receptor ROR-gamma (Mus musculus), P51450; Potency, µM (series often up to 53.6 µM), most hits filed as inhibitors; hit rate 5.4% among 310,000; Drosophila S2 Gal4-RORgamma UAS-luciferase reporter, 20 h; further: nearly all actives have a fitted effect of over 60% in size
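Luminescence from a UAS-regulated Photinus luciferase reporter in stably transfected Drosophila Schneider cells is measured; decreased signal marks ROR gamma inhibition. Fusion expression is induced by 700 uM copper sulfate for 20 hr.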
TrxR1 substrate = qHTS Assay for Substrates of Mammalian Selenoprotein Thioredoxin Reductase 1 (TrxR1): qHTS; Thioredoxin reductase 1, cytoplasmic (Rattus norvegicus), O89049; purified TrxR1 substrate turnover, NADPH consumption readout; Potency, µM (highest dose often 114 µM); hit rate 0.01% among 390,000; AID 588456, 2011; further: nearly all actives have a fitted effect of over 50% in size
Target sequence (O89049 whole entry, looked up): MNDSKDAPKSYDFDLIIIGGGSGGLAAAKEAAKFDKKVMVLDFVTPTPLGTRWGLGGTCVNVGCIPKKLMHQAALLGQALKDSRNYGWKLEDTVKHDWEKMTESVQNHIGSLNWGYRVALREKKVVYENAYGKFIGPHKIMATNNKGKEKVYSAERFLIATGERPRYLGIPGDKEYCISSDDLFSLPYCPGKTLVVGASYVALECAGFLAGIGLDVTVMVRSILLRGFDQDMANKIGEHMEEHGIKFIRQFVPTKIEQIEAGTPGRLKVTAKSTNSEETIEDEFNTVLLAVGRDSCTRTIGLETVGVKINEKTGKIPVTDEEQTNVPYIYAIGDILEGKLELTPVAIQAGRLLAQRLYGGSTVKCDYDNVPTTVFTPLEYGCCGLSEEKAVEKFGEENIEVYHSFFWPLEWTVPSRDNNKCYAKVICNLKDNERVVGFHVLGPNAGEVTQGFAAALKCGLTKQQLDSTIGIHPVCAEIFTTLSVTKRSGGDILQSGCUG
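Rat TrxR1, dispensed at 90 nM, was prereduced with 400 uM NADPH (final) for 5 min at ~22 deg C, then incubated with compound 15 min before 400 uM selenite. A first-read NADPH fluorescence drop versus no-compound background flagged substrates.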
rTrxR1 inhibitor = qHTS Assay for Inhibitors of Mammalian Selenoprotein Thioredoxin Reductase 1 (TrxR1): qHTS. recombinant rTrxR1, NADPH fluorescence consumption, selenite substrate. Potency, µM (doses to about 114 µM), actives largely listed as inhibitors. hit rate 1% among 390,000. AID 588453, 2011; further: nearly all actives have a fitted effect of over 65% in size
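Rat TrxR1 (90 nM in the dispensed reagent) was pre-reduced with 400 uM NADPH for 5 min at room temperature, then incubated with compound for 15 min. After 400 uM selenite was added, NADPH fluorescence (Ex 340/Em 450 nm) was followed for 8 min.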
VP16 counter = VP16 counterscreen qHTS for inhibitors of ROR gamma transcriptional activity | Drosophila S2 Gal4-VP16 UAS-luciferase, luminescence, 20 h | hit rate 3.5% among 310,000 | Potency, µM (top dose mostly 53.6 µM), hits mostly inhibitors;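 further: Gal4-VP16 expression switched on by copper sulfate through the metallothionein promoter; nearly all actives have a fitted effect of over 50% in size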
A number is an active result; ! = repeats disagree; [ ] = remark or other dose. Most compounds without a hit are left out; they make up all but 5.9% or so of the library. Unless noted, the call rests on the fitted dose curve; in most records, active means well fitted curve in the direction sought with a large enough effect; inconclusive means small, poorly fitted or top-dose-only effect, or another doubt; inactive means no such curve, though single readings can be large; an effect the other way counts as inactive or inconclusive.

What do the screens show for `C/C(=N\NC(=S)Nc1cccc(C)c1)c1ccccc1`?
GALK inhibitor: inactive; RORg inh: 1.1µM; TrxR1 substrate: inactive; rTrxR1 inhibitor: inactive; VP16 counter: 7.9µM

What do the screens show for `COc1ccc(CCNC(=O)C2Cc3ccccc3C(=O)O2)cc1` (stereo unspecified)?
FBPA coupling cs: inactive; GALK inhibitor: inactive; RORg inh: inactive; TrxR1 substrate: inactive; rTrxR1 inhibitor: inactive; VP16 counter: inactive

How did C1=C(CCNCC2CC2)CCCC1 do in these assays?
FBPA coupling cs: inactive; GALK inhibitor: inactive; RORg inh: 5.01µM; TrxR1 substrate: inactive; rTrxR1 inhibitor: inactive; VP16 counter: inactive

How did O=C(Nc1ccc2c(c1)nc1n2CCSC1)c1ccco1 do in these assays?
FBPA coupling cs: inactive; GALK inhibitor: inactive; RORg inh: 2.24µM; TrxR1 substrate: inactive; rTrxR1 inhibitor: inactive; VP16 counter: 3.16µM

How did Cc1ccc(C2NC(=O)c3n[nH]c(-c4cccs4)c32)cc1 (stereo unspecified) do in these assays?
TrxR1 substrate: inactive; rTrxR1 inhibitor: inactive

What do the screens show for `CC(C)(C)c1nnc(NC(=O)NS(=O)(=O)c2ccccc2)s1`?
FBPA coupling cs: inactive; GALK inhibitor: inactive; RORg inh: inactive; TrxR1 substrate: inactive; rTrxR1 inhibitor: inactive; VP16 counter: inactive

Results for N#Cc1ccc(/C=C/C(=O)c2ccco2)cc1 ?
FBPA coupling cs: inactive; GALK inhibitor: inactive; RORg inh: inconclusive; TrxR1 substrate: inactive; rTrxR1 inhibitor: inconclusive; VP16 counter: inconclusive

How did Cc1cc2cc(CNC(=O)NC3CCCCC3)ccc2[nH]1 do in these assays?
FBPA coupling cs: inactive; GALK inhibitor: inactive; RORg inh: inconclusive; TrxR1 substrate: inactive; rTrxR1 inhibitor: inactive; VP16 counter: inactive

How did CCCCNC(=S)NC(=O)c1ccc([N+](=O)[O-])cc1 do in these assays?
FBPA coupling cs: inactive; GALK inhibitor: inactive; RORg inh: 4.5µM; TrxR1 substrate: inactive; rTrxR1 inhibitor: inactive; VP16 counter: inconclusive

How did O=C(N/N=C/c1c(O)n(-c2ccccc2Cl)c(=O)c2ccccc12)c1cccnc1 do in these assays?
FBPA coupling cs: inactive; GALK inhibitor: inactive; RORg inh: 13µM; TrxR1 substrate: inactive; rTrxR1 inhibitor: inactive; VP16 counter: inactive

Results for O=C(C1=C(O)C(=O)N(CCN2CCOCC2)C1c1cccc(F)c1)c1cc2ccccc2o1 (stereo unspecified) ?
GALK inhibitor: inactive; RORg inh: inactive; TrxR1 substrate: inactive; rTrxR1 inhibitor: inconclusive; VP16 counter: inactive

Results for COc1ccc(/C=N/NC(=O)c2ccncc2)cc1CN1CCOCC1 ?
FBPA coupling cs: inactive; GALK inhibitor: inactive; RORg inh: inactive; TrxR1 substrate: inactive; rTrxR1 inhibitor: inactive; VP16 counter: inactive

How did Cc1ccc(NC(=O)C(=O)NCC2(c3ccccc3)CCCC2)cc1C do in these assays?
TrxR1 substrate: inactive; rTrxR1 inhibitor: inactive

Results for Nc1cccc2c1C(=O)N(C(=O)/C=C/c1ccc(F)cc1)C2=O ?
FBPA coupling cs: inactive; GALK inhibitor: inactive; RORg inh: 13µM; TrxR1 substrate: inactive; rTrxR1 inhibitor: inconclusive; VP16 counter: inactive

How did Cc1ccc(OCCCC(=O)Nc2nc3ccccc3[nH]2)cc1 do in these assays?
FBPA coupling cs: inactive; GALK inhibitor: inactive; RORg inh: 6.3µM; TrxR1 substrate: inactive; rTrxR1 inhibitor: inactive; VP16 counter: inactive

What do the screens show for `COc1cccc(C(=O)Nc2nnc(-c3ccc(Cl)cc3)o2)c1`?
FBPA coupling cs: inactive; GALK inhibitor: inactive; RORg inh: inconclusive; TrxR1 substrate: inactive; rTrxR1 inhibitor: inactive; VP16 counter: 1.58µM

What do the screens show for `O=C1S/C(=C\C=C\c2ccco2)C(=O)N1c1ccccc1`?
FBPA coupling cs: inactive; GALK inhibitor: inactive; RORg inh: inconclusive; TrxR1 substrate: inactive; rTrxR1 inhibitor: 50µM; VP16 counter: inconclusive

Results for Cc1ccc(-c2nnc3n2CCCCC3)cc1 ?
FBPA coupling cs: inactive; GALK inhibitor: inactive; RORg inh: inactive; TrxR1 substrate: inactive; rTrxR1 inhibitor: inactive; VP16 counter: inactive

How did COc1ccc(N/C=C2\C(=O)CCc3c2oc2cc(Cl)c(O)c(Cl)c32)cc1 do in these assays?
FBPA coupling cs: inactive; GALK inhibitor: inactive; RORg inh: inactive; TrxR1 substrate: inactive; rTrxR1 inhibitor: inactive; VP16 counter: inactive

Results for CC(C)(C)C(=O)/C=c1\[nH]c(=O)/c(=C\c2ccccc2F)s1 ?
FBPA coupling cs: inactive; GALK inhibitor: inactive; RORg inh: inconclusive; TrxR1 substrate: inactive; rTrxR1 inhibitor: inactive; VP16 counter: inactive

What do the screens show for `Clc1ccc(-c2ccc(/C=N/Nc3nncc(-c4ccccc4)n3)o2)cc1`?
FBPA coupling cs: inactive; GALK inhibitor: inactive; RORg inh: 0.79µM; TrxR1 substrate: inactive; rTrxR1 inhibitor: inactive; VP16 counter: 0.79µM

How did Cc1ccc(CNc2ccc3c(c2)OCO3)c(C)c1 do in these assays?
FBPA coupling cs: -37; GALK inhibitor: inactive; RORg inh: inactive; VP16 counter: inactive

Results for C=CCOc1ccc(CNCCO)cc1OCC ?
FBPA coupling cs: inactive; RORg inh: inactive; TrxR1 substrate: inactive; rTrxR1 inhibitor: inactive; VP16 counter: inconclusive

How did Cc1ccc(C)c(-n2c(N)c(C#N)c3nc4ccccc4nc32)c1 do in these assays?
TrxR1 substrate: inactive; rTrxR1 inhibitor: inactive

Results for COc1ccc(C(=O)N/N=C/c2ccc(OC)c(CSc3ccccn3)c2)cc1 ?
FBPA coupling cs: inactive; RORg inh: inconclusive; TrxR1 substrate: inactive; rTrxR1 inhibitor: inactive; VP16 counter: inconclusive

How did O=[N+]([O-])c1cc(CN2CCCC2)c2cccnc2c1O do in these assays?
FBPA coupling cs: -35; GALK inhibitor: inactive; RORg inh: inconclusive; TrxR1 substrate: inactive; rTrxR1 inhibitor: inconclusive; VP16 counter: inconclusive

Results for CCc1ccccc1NNC(=O)CCc1ccccc1 ?
FBPA coupling cs: inactive; RORg inh: inactive; TrxR1 substrate: inactive[11.4 µM]; rTrxR1 inhibitor: inactive[11.4 µM]; VP16 counter: inactive

Results for CC(C)(C)OC=O ?
RORg inh: inactive; VP16 counter: inactive

How did O=C(O)CC(NC(=S)NCc1ccccc1)C(=O)O (stereo unspecified) do in these assays?
FBPA coupling cs: inactive; GALK inhibitor: inactive; RORg inh: 16µM; TrxR1 substrate: inactive; rTrxR1 inhibitor: inconclusive; VP16 counter: 11µM

How did O=C(CCS(=O)(=O)c1ccc(Br)cc1)Nc1ccccc1Cl do in these assays?
FBPA coupling cs: inactive; RORg inh: inactive; TrxR1 substrate: inactive; rTrxR1 inhibitor: inactive; VP16 counter: inactive
